Assay results: PubChem BioAssay AID624330 (Southern Research Specialized Biocontainment Screening …, 2012)
In all, about 340,000 compounds went through this assay and about 2,100 (0.62%) were called active.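 Rule for the calls: active = first-screen hits whose inhibition reached a set limit at any dose in the follow-up dose series; inconclusive = inhibition above the set first-screen limit but never retested; inactive = the rest.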 The list is a sample of the results. Potency and affinity values are given separately.

What follows are compounds tested against Rac GTPase-activating protein 1 (Homo sapiens) (UniProt Q9H0H5) (assay: MgcRacGAP GTPase-activating activity inhibitors, confirmation, biochemical, ADP Hunter fluorescence, primary and confirmatory (AID 624330;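 note: fluorescence reports GDP produced by GAP-driven GTP hydrolysis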)). Conditions: MgcRacGAP-stimulated Rac1 GTP hydrolysis, at 30 µM, active compounds read high, GST-tagged Rac1 F28L mutant substrate.
Rac GTPase-activating protein 1 (Homo sapiens), sequence (Q9H0H5 whole entry, looked up): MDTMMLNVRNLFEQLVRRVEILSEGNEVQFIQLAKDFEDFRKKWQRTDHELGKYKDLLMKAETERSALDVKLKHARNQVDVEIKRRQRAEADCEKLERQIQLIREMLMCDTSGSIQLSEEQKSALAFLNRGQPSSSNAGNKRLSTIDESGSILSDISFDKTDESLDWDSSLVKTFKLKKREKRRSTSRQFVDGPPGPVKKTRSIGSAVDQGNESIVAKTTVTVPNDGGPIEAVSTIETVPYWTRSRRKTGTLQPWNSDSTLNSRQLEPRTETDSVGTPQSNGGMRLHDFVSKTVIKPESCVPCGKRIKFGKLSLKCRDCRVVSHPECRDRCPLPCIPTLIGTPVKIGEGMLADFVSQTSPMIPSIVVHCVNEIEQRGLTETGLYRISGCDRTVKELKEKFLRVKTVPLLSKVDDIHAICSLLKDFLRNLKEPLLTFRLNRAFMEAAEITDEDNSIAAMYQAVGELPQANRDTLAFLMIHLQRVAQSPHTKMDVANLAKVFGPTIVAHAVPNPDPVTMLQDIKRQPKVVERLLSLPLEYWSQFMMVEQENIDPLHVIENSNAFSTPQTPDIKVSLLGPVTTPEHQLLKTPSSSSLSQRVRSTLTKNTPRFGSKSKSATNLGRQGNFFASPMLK

inhibition, inactive:
CC(=O)Nc1cc(S(=O)(=O)Nc2ccc(C)cc2)c(C)cc1C 11.6%
Cc1cc(C(=O)CCC(=O)N(C)CC(=O)Nc2c(Cl)cccc2Cl)c(C)s1 1.85%
C/C(=N\NS(=O)(=O)c1ccc(Cl)c([N+](=O)[O-])c1)c1cc2ccccc2o1 10.9%
O=C(O)c1ccc2c(c1)C1C=CCC1C(c1ccncc1)N2 (centres undefined) 9.53%
CCOC(=O)c1ccc2c(c1)C1C=CCC1C(C(=O)OCC)N2 (centres undefined) 12.1%
CC(=O)c1ccc2c(c1)C1C=CCC1C(c1ccncc1)N2 (centres undefined) 13%
CCOC(=O)C1Nc2ccc(C)cc2C2C=CCC12 (centres undefined) 10.5%
O=C(C[C@H]1C(=O)N(CCc2ccccc2)C[C@@H]1Cc1ccccc1)Nc1ccc(Br)cc1 12.8%
CN(C)c1ccc(O)c2c1CC1CC3C(N(C)C)C(=O)C(C(N)=O)=C(O)[C@@]3(O)C(=O)C1=C2O (some centres undefined) 9.88%
C[C@H]1c2cccc(O)c2C(O)=C2C(=O)C3(O)C(O)=C(C(N)=O)C(=O)[C@@H](N(C)C)[C@@H]3[C@@H](O)[C@@H]21 (some centres undefined) 1.02%
CN(C)c1ccc(O)c2c1CC1CC3[C@@H](N(C)C)C(=O)C(C(N)=O)C(=O)[C@]3(O)C(=O)C1C2=O (some centres undefined) 15.3%
C=C1c2cccc(O)c2C(=O)C2C(=O)[C@]3(O)C(=O)C(C(N)=O)C(=O)[C@@H](N(C)C)[C@@H]3[C@@H](O)[C@H]12 (some centres undefined) 73.9%
C[C@H]1c2cccc(O)c2C(O)=C2C(=O)[C@]3(O)C(O)=C(C(N)=O)C(=O)[C@@H](N(C)C)[C@@H]3[C@@H](O)[C@@H]21 8.18%
C[C@H]1c2cccc(O)c2C(O)=C2C(=O)[C@]3(O)C(O)=C(C(N)=O)C(=O)[C@@H](N(C)C)C3[C@@H](O)C21 (some centres undefined) 2.79%
CC(=O)Nc1ccc(-c2csc(NCCc3ccccc3)n2)cc1 9.25%
O=C1CN(C(=O)COC(=O)Cc2ccccc2F)c2ccccc2N1 3.02%
Nc1cc(S(=O)(=O)Nc2ccccc2Cl)ccc1N1CCCC1 11.5%
O=C(O)CSc1nnc(CNc2cccc(C(F)(F)F)c2)n1Cc1ccco1 10.8%
COC(=O)CCC(=O)NNC(=O)CCC(=O)Nc1cccc(Cl)c1C 8.78%
COc1ccc(OC)c(-c2csc(NC(=O)CSc3ccc(Br)cc3)n2)c1 5.11%
COc1cccc(C(=O)Nc2cc3c(cc2N2CCOCC2)n(C)c(=O)n3C)c1 -34.3%
CCn1c(=O)n(CC)c2cc(N3CCCC3)c(NC(=O)c3cccc(OC)c3)cc21 8.3%
CCn1c(=O)n(CC)c2cc(N3CCCC3)c(NC(=O)c3cccc(C)c3)cc21 11.6%
CCn1c(=O)n(CC)c2cc(N3CCCC3)c(NC(=O)c3ccc(F)cc3)cc21 17%
O=C(NCC(c1ccco1)N1CCCCC1)c1cccnc1 (centres undefined) 0.38%
C/C(N)=C(/C#N)C(=O)CSc1nc2ccccc2n1CC(C)C 8.8%
NC(=S)N=Nc1c(O)n(CC(=O)Nc2ccccc2)c2ccccc12 -6.62%
COc1ccc(C(=O)Nc2c(N)nc(SCC(=O)N3CCC(C)CC3)[nH]c2=O)cc1 6.29%
N#Cc1ccsc1NC(=O)C1=COCCO1 10.4%
CN(C)c1ccc(CNCC2CCCO2)cc1 (centres undefined) -6.93%
CN(C)c1ccc(C(=O)NCC2CCCO2)cc1 (centres undefined) -9.43%
CN(CC(=O)Nc1cccc(S(=O)(=O)N2CCOCC2)c1)CC(=O)Nc1ccc(Cl)c(C(F)(F)F)c1 6.95%
C/C(=N\O)C(C)(C)Nc1ccc(Cl)cc1 11.3%
CC(C)C(CO)NC(=O)CC(=O)NC(CO)C(C)C (centres undefined) 5.27%
CN(C)c1ccc(C=NN2CCCCCC2)cc1 -2.87%
CC1CCCC(C)N1/N=C/c1ccc(N(C)C)cc1 (centres undefined) 9.58%
Cc1ccc(C(=O)N2CCN(c3ccc(N4CCOCC4)nn3)CC2)cc1C 5.24%
CCOC(=O)c1c(NC(N)=O)sc(C)c1C 1.42%
CCOC(=O)Nc1sc(C)c(C)c1C(=O)OCC -8.16%
O=c1[nH]c2ccccc2n2c(-c3ccncc3)nnc12 6.75%
O=c1[nH]c2ccccc2n2c(C(F)(F)F)nnc12 5.97%
O=C(Nc1ccc(Cl)cc1)c1ccc2nsnc2c1 -0.42%
CC(=O)c1ccc(NC(=O)c2ccc3nc(C)sc3c2)cc1 5.73%
COC(=O)c1ccc(NC(=O)c2ccc3nsnc3c2)cc1 2.71%
COC(=O)c1ccc(NC(=O)c2ccc3nc(C)sc3c2)cc1 -0.39%
O=C(/C=C/c1ccc(Cl)c(Cl)c1)NCCCn1ccnc1 7.08%
CN1c2ccc(Cl)cc2C(=O)NC1c1ccc([N+](=O)[O-])s1 (centres undefined) 11.4%
Cc1cccn2c(=O)c(C=NCc3ccccc3)c(NCCO)nc12 7.69%
C#CCOCCOCCOCCNc1nc(N2CCN(C(=O)[C@H](CCCCN)n3cc([C@@H](N)CO)nn3)CC2)nc(N2CCN(C(=O)[C@H](CCCCN)n3cc([C@@H](N)CC(C)C)nn3)CC2)n1 19.8%
C#CCOCCOCCOCCNc1nc(N2CCN(C(=O)C(Cc3cc4ccccc4[nH]3)n3cc(C(N)C(C)CC)nn3)CC2)nc(N2CCN(C(=O)C(Cc3cc4ccccc4[nH]3)n3cc(C(N)C(C)CC)nn3)CC2)n1 (centres undefined) 4.22%
C#CCOCCOCCOCCNc1nc(N2CCN(C(=O)[C@H]([C@@H](C)CC)n3cc([C@@H](N)CC(C)C)nn3)CC2)nc(N2CCN(C(=O)[C@H](CCCCN)n3cc([C@@H](N)C(C)CC)nn3)CC2)n1 (some centres undefined) 19.8%
C#CCOCCOCCOCCNc1nc(N2CCOCC2)nc(N2CCN(C(=O)[C@H](CCCCN)n3cc([C@@H](N)CC(C)C)nn3)CC2)n1 11.6%
C#CCOCCOCCOCCNc1nc(N2CCOCC2)nc(N2CCN(C(=O)[C@H](Cc3cc4ccccc4[nH]3)n3cc([C@@H](N)C(C)CC)nn3)CC2)n1 (some centres undefined) 13.4%
C#CCOCCOCCOCCNc1nc(N2CCN(C(=O)[C@H](CCCCN)n3cc(C(N)CC(C)C)nn3)CC2)nc(N2CCN(C(=O)[C@H](CCC(=O)O)n3cc(C(N)[C@H](C)CC)nn3)CC2)n1 (some centres undefined) 13.4%
